In all, about 5,500 compounds went through this assay and about 2,000 (36%) were called active. Roughly 18% stayed inconclusive and do not appear here. Cut-off read from the data, not from the text of the source: active = normalized growth mostly below about 0.91 (no sharp cut-off); inconclusive = no clear call, values can overlap the other calls; inactive = mostly above about 0.92. The list shows a part of the results.
Assay: chemical genetic growth profiling, strain panel (AID 1159580);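 note: tested at 20 µM; growth read once vehicle control cultures reached saturation at 30 °C; 1 = growth at the plate median or of vehicle wells; lower values mean less growth of the strain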
Details: growth OD

Measured: normalized growth

COc1c(N2CCNC(C)C2)c(F)cc2c(=O)c(C(=O)O)cn(C3CC3)c12 (configuration not stated)
active: S. cerevisiae deletion strains, locus YLR320W, strain mms22, stronger effect = lower value 0.75 | S. cerevisiae deletion strains, locus YML032C, strain rad52, stronger effect = lower value 0.492 | S. cerevisiae deletion strains, locus YNL250W, strain rad50, stronger effect = lower value 0.868
inactive: S. cerevisiae deletion strains, locus YJR075W, strain HOC1, stronger effect = lower value 0.989 | S. cerevisiae deletion strains, locus YKL009W, strain mrt4, stronger effect = lower value 1.02 | S. cerevisiae deletion strains, locus YKL068W, stronger effect = lower value 0.997 | S. cerevisiae deletion strains, locus YKL085W, strain MDH1 (second series), stronger effect = lower value 0.995 | S. cerevisiae deletion strains, locus YKL085W, strain MDH1, stronger effect = lower value 0.995 | S. cerevisiae deletion strains, locus YKL160W, strain elf1, stronger effect = lower value 0.975 | S. cerevisiae deletion strains, locus YKL190W, strain CNB1, stronger effect = lower value 1.01 | S. cerevisiae deletion strains, locus YKR001C, strain vps1, stronger effect = lower value 0.996 | S. cerevisiae deletion strains, locus YKR026C, strain gcn3, stronger effect = lower value 0.987 | S. cerevisiae deletion strains, locus YKR091W, strain srl3, stronger effect = lower value 0.98 | S. cerevisiae deletion strains, locus YLL001W, strain dnm1, stronger effect = lower value 0.998 | S. cerevisiae deletion strains, locus YLL026W, stronger effect = lower value 0.985 | S. cerevisiae deletion strains, locus YLL041C, strain sdh2, stronger effect = lower value 0.988 | S. cerevisiae deletion strains, locus YLR027C, strain aat2, stronger effect = lower value 0.99 | S. cerevisiae deletion strains, locus YLR039C, strain RIC1, stronger effect = lower value 0.837 | S. cerevisiae deletion strains, locus YLR058C, strain SHM2, stronger effect = lower value 1 | S. cerevisiae deletion strains, locus YLR102C, strain apc9, stronger effect = lower value 0.988 | S. cerevisiae deletion strains, locus YLR113W, strain HOG1, stronger effect = lower value 1.03 | S. cerevisiae deletion strains, locus YLR221C, strain rsa3, stronger effect = lower value 0.975 | S. cerevisiae deletion strains, locus YLR258W, strain gsy2, stronger effect = lower value 0.987 | S. cerevisiae deletion strains, locus YLR262C, strain YPT6 (second series), stronger effect = lower value 0.915 | S. cerevisiae deletion strains, locus YLR262C, strain YPT6, stronger effect = lower value 0.846 | S. cerevisiae deletion strains, locus YLR268W, strain sec22, stronger effect = lower value 0.988 | S. cerevisiae deletion strains, locus YLR330W, strain CHS5, stronger effect = lower value 1.01 | S. cerevisiae deletion strains, locus YLR342W, strain FKS1 (second series), stronger effect = lower value 0.881 | S. cerevisiae deletion strains, locus YLR342W, strain FKS1, stronger effect = lower value 0.972 | S. cerevisiae deletion strains, locus YLR357W, strain rsc2, stronger effect = lower value 0.934 | S. cerevisiae deletion strains, locus YLR370C, strain arc18, stronger effect = lower value 0.978 | S. cerevisiae deletion strains, locus YLR371W, strain rom2, stronger effect = lower value 0.989 | S. cerevisiae deletion strains, locus YLR384C, strain iki3, stronger effect = lower value 0.995 | S. cerevisiae deletion strains, locus YLR418C, strain cdc73, stronger effect = lower value 0.973 | S. cerevisiae deletion strains, locus YML016C, strain PPZ1, stronger effect = lower value 1.01 | S. cerevisiae deletion strains, locus YML120C, strain ndi1, stronger effect = lower value 0.984 | S. cerevisiae deletion strains, locus YML124C, strain tub3, stronger effect = lower value 0.985 | S. cerevisiae deletion strains, locus YMR058W, strain fet3, stronger effect = lower value 0.992 | S. cerevisiae deletion strains, locus YMR078C, strain ctf18, stronger effect = lower value 0.974 | S. cerevisiae deletion strains, locus YMR125W, strain sto1, stronger effect = lower value 0.928 | S. cerevisiae deletion strains, locus YMR129W, stronger effect = lower value 0.974 | S. cerevisiae deletion strains, locus YMR205C, strain PFK2, stronger effect = lower value 0.996 | S. cerevisiae deletion strains, locus YMR223W, strain ubp8, stronger effect = lower value 0.999 | S. cerevisiae deletion strains, locus YMR231W, strain pep5, stronger effect = lower value 0.993 | S. cerevisiae deletion strains, locus YMR263W, strain SAP30, stronger effect = lower value 1.01 | S. cerevisiae deletion strains, locus YMR307W, strain GAS1, stronger effect = lower value 0.845 | S. cerevisiae deletion strains, locus YNL067W, strain RPL9B, stronger effect = lower value 1 | S. cerevisiae deletion strains, locus YNL071W, strain lat1, stronger effect = lower value 0.985 | S. cerevisiae deletion strains, locus YNL128W, strain TEP1, stronger effect = lower value 1.03 | S. cerevisiae deletion strains, locus YNL153C, strain GIM3, stronger effect = lower value 1.01 | S. cerevisiae deletion strains, locus YNL183C, strain NPR1, stronger effect = lower value 0.983 | S. cerevisiae deletion strains, locus YNL209W, strain ssb2, stronger effect = lower value 0.986 | S. cerevisiae deletion strains, locus YNL233W, strain BNI4, stronger effect = lower value 1.01 | S. cerevisiae deletion strains, locus YNL248C, strain rpa49, stronger effect = lower value 0.917 | S. cerevisiae deletion strains, locus YNL271C, strain bni1, stronger effect = lower value 1 | S. cerevisiae deletion strains, locus YNL298W, strain CLA4, stronger effect = lower value 1.02 | S. cerevisiae deletion strains, locus YNL307C, strain MCK1, stronger effect = lower value 1 | S. cerevisiae deletion strains, locus YNL322C, strain KRE1 (second series), stronger effect = lower value 0.967 | S. cerevisiae deletion strains, locus YNL322C, strain KRE1, stronger effect = lower value 1.01 | S. cerevisiae deletion strains, locus YNR049C, strain mso1, stronger effect = lower value 0.963 | S. cerevisiae deletion strains, locus YNR052C, strain pop2, stronger effect = lower value 1 | S. cerevisiae deletion strains, locus YOL006C, strain TOP1, stronger effect = lower value 0.936 | S. cerevisiae deletion strains, locus YOL012C, strain htz1 0.555 | S. cerevisiae deletion strains, locus YOL147C, strain pex11, stronger effect = lower value 1 | S. cerevisiae deletion strains, locus YOR001W, strain rrp6, stronger effect = lower value 0.986 | S. cerevisiae deletion strains, locus YOR061W, strain CKA2, stronger effect = lower value 1.01 | S. cerevisiae deletion strains, locus YOR069W, strain VPS5, stronger effect = lower value 1.01 | S. cerevisiae deletion strains, locus YOR070C, strain gyp1, stronger effect = lower value 0.994 | S. cerevisiae deletion strains, locus YOR080W, strain dia2, stronger effect = lower value 0.97 | S. cerevisiae deletion strains, locus YOR083W, strain WHI5, stronger effect = lower value 1 | S. cerevisiae deletion strains, locus YOR106W, strain vam3, stronger effect = lower value 0.994 | S. cerevisiae deletion strains, locus YOR136W, strain idh2, stronger effect = lower value 1 | S. cerevisiae deletion strains, locus YOR144C, strain elg1, stronger effect = lower value 0.998 | S. cerevisiae deletion strains, locus YOR184W, strain ser1, stronger effect = lower value 0.99 | S. cerevisiae deletion strains, locus YOR231W, strain MKK1, stronger effect = lower value 1.01 | S. cerevisiae deletion strains, locus YOR265W, strain rbl2, stronger effect = lower value 0.984 | S. cerevisiae deletion strains, locus YOR270C, strain vph1, stronger effect = lower value 0.896 | S. cerevisiae deletion strains, locus YOR290C, strain snf2, stronger effect = lower value 0.951 | S. cerevisiae deletion strains, locus YOR316C, strain cot1, stronger effect = lower value 0.995 | S. cerevisiae deletion strains, locus YPL051W, strain arl3, stronger effect = lower value 0.975 | S. cerevisiae deletion strains, locus YPL055C, strain LGE1, stronger effect = lower value 0.992 | S. cerevisiae deletion strains, locus YPL078C, strain atp4, stronger effect = lower value 0.99 | S. cerevisiae deletion strains, locus YPL106C, strain sse1, stronger effect = lower value 0.946 | S. cerevisiae deletion strains, locus YPL240C, strain hsp82, stronger effect = lower value 0.986 | S. cerevisiae deletion strains, locus YPL241C, strain CIN2, stronger effect = lower value 1.01 | S. cerevisiae deletion strains, locus YPL256C, strain CLN2, stronger effect = lower value 0.956 | S. cerevisiae deletion strains, locus YPR119W, strain clb2, stronger effect = lower value 0.997 | S. cerevisiae deletion strains, locus YPR141C, strain kar3, stronger effect = lower value 1 | S. cerevisiae deletion strains, locus YPR163C, strain tif3, stronger effect = lower value 1 | S. cerevisiae deletion strains, locus YPR167C, strain met16, stronger effect = lower value 0.996 | S. cerevisiae deletion strains, strain wtn01, stronger effect = lower value 0.996 | S. cerevisiae strains, strain wild type, stronger effect = lower value 1.01
